Experimental data taken from the supplement of paper PMC8728848.
The full list was thinned out, with the strongest signals kept by preference.

Tests used:
Assay in all cases: glycan array binding signal (z-score within array); higher = stronger binding
Details in all cases: glycan notation: IUPAC condensed, linker removed
[1] = biological target: Gal(b1-4)GlcNAc(b1-3)Gal(b1-4)GlcNAc(b1-3)Gal(b1-4)GlcNAc(b1-2)Man(a1-3)[Gal(b1-4)GlcNAc(b1-3)Gal(b1-4)GlcNAc(b1-3)Gal(b1-4)GlcNAc(b1-2)Man(a1-6)]Man(b1-4)GlcNAc(b1-4)[Fuc(a1-6)]GlcNAc
Summary of the method: (§1)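 Glycan array data were curated from 3228 arrays in the Consortium for Functional Glycomics database and kept only where the protein sequence was available. Glycan names were converted to IUPAC-condensed notation, and columns mapping to the same glycan were averaged. The binding signal is a within-array Z-score, averaged across arrays of the same protein sequence at different concentrations or buffers and across linkers. Negative Z-scores can be read as non-binding.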

[2] = biological target: Gal(b1-4)GlcNAc(b1-3)Gal(b1-4)GlcNAc(b1-3)Gal(b1-4)GlcNAc(b1-2)[Gal(b1-4)GlcNAc(b1-3)Gal(b1-4)GlcNAc(b1-3)Gal(b1-4)GlcNAc(b1-6)]Man(a1-6)[Gal(b1-4)GlcNAc(b1-3)Gal(b1-4)GlcNAc(b1-3)Gal(b1-4)GlcNAc(b1-2)Man(a1-3)]Man(b1-4)GlcNAc(b1-4)[Fuc(a1-6)]GlcNAc
Summary of the method: as §1

[3] = biological target: Gal(b1-4)GlcNAc(b1-3)Gal(b1-4)GlcNAc(b1-3)Gal(b1-4)GlcNAc(b1-3)Gal(b1-4)GlcNAc(b1-2)Man(a1-3)[Gal(b1-4)GlcNAc(b1-3)Gal(b1-4)GlcNAc(b1-3)Gal(b1-4)GlcNAc(b1-3)Gal(b1-4)GlcNAc(b1-2)Man(a1-6)]Man(b1-4)GlcNAc(b1-4)GlcNAc
Summary of the method: as §1

[4] = biological target: Gal(b1-4)GlcNAc(b1-3)Gal(b1-4)GlcNAc(b1-3)Gal(b1-4)GlcNAc(b1-3)Gal(b1-4)GlcNAc(b1-2)[Gal(b1-4)GlcNAc(b1-3)Gal(b1-4)GlcNAc(b1-3)Gal(b1-4)GlcNAc(b1-3)Gal(b1-4)GlcNAc(b1-6)]Man(a1-6)[Gal(b1-4)GlcNAc(b1-3)Gal(b1-4)GlcNAc(b1-3)Gal(b1-4)GlcNAc(b1-3)Gal(b1-4)GlcNAc(b1-2)Man(a1-3)]Man(b1-4)GlcNAc(b1-4)[Fuc(a1-6)]GlcNAc
Summary of the method: as §1

[5] = biological target: Gal(b1-4)GlcNAc(b1-3)Gal(b1-4)GlcNAc(b1-3)Gal(b1-4)GlcNAc(b1-3)Gal(b1-4)GlcNAc(b1-3)Gal(b1-4)GlcNAc(b1-2)[Gal(b1-4)GlcNAc(b1-3)Gal(b1-4)GlcNAc(b1-3)Gal(b1-4)GlcNAc(b1-3)Gal(b1-4)GlcNAc(b1-3)Gal(b1-4)GlcNAc(b1-6)]Man(a1-6)[Gal(b1-4)GlcNAc(b1-3)Gal(b1-4)GlcNAc(b1-3)Gal(b1-4)GlcNAc(b1-3)Gal(b1-4)GlcNAc(b1-3)Gal(b1-4)GlcNAc(b1-2)Man(a1-3)]Man(b1-4)GlcNAc(b1-4)[Fuc(a1-6)]GlcNAc
Summary of the method: as §1

[6] = biological target: Gal(b1-4)GlcNAc(b1-6)[Gal(b1-4)GlcNAc(b1-3)]GalNAc
Summary of the method: as §1

[7] = biological target: Gal3S(b1-3)GlcNAc
Summary of the method: as §1

[8] = biological target: Gal3S(b1-4)Glc6S
Summary of the method: as §1

[9] = biological target: Gal3S(b1-4)[Fuc(a1-3)]GlcNAc6S
Summary of the method: as §1

[10] = biological target: GalNAc(b1-4)GlcNAc6S
Summary of the method: as §1

[11] = biological target: GlcNAc(a1-4)Gal(b1-4)GlcNAc(b1-3)Gal(b1-4)GlcNAc(b1-3)Gal(b1-4)GlcNAc
Summary of the method: as §1

[12] = biological target: GlcNAc(a1-4)Gal(b1-4)GlcNAc(b1-3)Gal(b1-4)[Fuc(a1-3)]GlcNAc(b1-3)Gal(b1-4)[Fuc(a1-3)]GlcNAc
Summary of the method: as §1

[13] = biological target: GlcNAc(b1-3)Fuc
Summary of the method: as §1

[14] = biological target: GlcNAc(b1-3)Gal(b1-4)GlcNAc(b1-3)Gal(b1-4)GlcNAc(b1-2)Man(a1-3)[GlcNAc(b1-3)Gal(b1-4)GlcNAc(b1-3)Gal(b1-4)GlcNAc(b1-2)Man(a1-6)]Man(b1-4)GlcNAc(b1-4)[Fuc(a1-6)]GlcNAc
Summary of the method: as §1

[15] = biological target: GlcNAc(b1-3)GalNAc
Summary of the method: as §1

[16] = biological target: GlcNAc(b1-3)[GlcNAc(b1-6)]GalNAc
Summary of the method: as §1

[17] = biological target: Man(a1-6)Man
Summary of the method: as §1

[18] = biological target: Neu5Ac(a2-3)Gal(b1-3)[Neu5Ac(a2-3)Gal(b1-4)]GlcNAc
Summary of the method: as §1

[19] = biological target: Neu5Ac(a2-3)Gal(b1-4)GlcNAc
Summary of the method: as §1

[20] = biological target: Neu5Ac(a2-3)Gal(b1-4)GlcNAc(b1-3)Gal(b1-4)GlcNAc(b1-2)Man(a1-3)[Neu5Ac(a2-3)Gal(b1-4)GlcNAc(b1-3)Gal(b1-4)GlcNAc(b1-2)Man(a1-6)]Man(b1-4)GlcNAc(b1-4)GlcNAc
Summary of the method: as §1

[21] = biological target: Neu5Ac(a2-3)Gal(b1-4)[Fuc(a1-3)]GlcNAc(b1-3)Gal(b1-4)[Fuc(a1-3)]GlcNAc(b1-3)Gal(b1-4)[Fuc(a1-3)]GlcNAc
Summary of the method: as §1

[22] = biological target: Neu5Ac(a2-3)Gal6S(b1-4)GlcNAc
Summary of the method: as §1

[23] = biological target: Neu5Ac(a2-3)[Neu5Ac(a2-6)]GalNAc
Summary of the method: as §1

[24] = biological target: Neu5Ac(a2-6)Gal(b1-4)GlcNAc(b1-2)Man(a1-3)[Neu5Ac(a2-3)Gal(b1-4)GlcNAc(b1-2)Man(a1-6)]Man(b1-4)GlcNAc(b1-4)GlcNAc
Summary of the method: as §1

[25] = biological target: Neu5Ac(a2-6)Gal(b1-4)GlcNAc(b1-3)Gal(b1-4)GlcNAc
Summary of the method: as §1

[26] = biological target: Neu5Ac(a2-6)Gal(b1-4)GlcNAc(b1-3)Gal(b1-4)GlcNAc(b1-3)[Neu5Ac(a2-6)Gal(b1-4)GlcNAc(b1-3)Gal(b1-4)GlcNAc(b1-6)]GalNAc
Summary of the method: as §1

[27] = biological target: Neu5Ac(a2-6)Gal(b1-4)GlcNAc(b1-6)[Gal(b1-3)GlcNAc(b1-3)]Gal(b1-4)Glc
Summary of the method: as §1

[28] = biological target: Neu5Ac(a2-6)GlcNAc(b1-4)GlcNAc
Summary of the method: as §1

[29] = biological target: Neu5Ac(a2-8)Neu5Ac
Summary of the method: as §1

[30] = biological target: Neu5Ac(a2-8)Neu5Ac(a2-8)Neu5Ac(a2-3)Gal(b1-4)Glc
Summary of the method: as §1

[31] = biological target: Neu5Ac(a2-8)Neu5Ac(a2-8)Neu5Ac(a2-3)[GalNAc(b1-4)]Gal(b1-4)Glc
Summary of the method: as §1

B1: Gal 1 (Mus musculus), P16045 (protein)
chain: MACGLVASNLNLKPGECLKVRGEVASDAKSFVLNLGKDSNNLCLHFNPRFNAHGDANTIVCNTKEDGTWGTEHREPAFPFQPGSITEVCITFDQADLTIKLPDGHEFKFPNRLNMEAINYMAADGDFKIKCVAFE
glycan array binding signal (z-score) [1]: 2.53 | glycan array binding signal (z-score) [2]: 3.89 | glycan array binding signal (z-score) [3]: 2.54 | glycan array binding signal (z-score) [4]: 3.42 | glycan array binding signal (z-score) [5]: 3.46 | glycan array binding signal (z-score) [6]: -0.011 | glycan array binding signal (z-score) [7]: 2.76 | glycan array binding signal (z-score) [8]: 0.672 | glycan array binding signal (z-score) [9]: 2.69 | glycan array binding signal (z-score) [10]: -0.452 | glycan array binding signal (z-score) [11]: -0.404 | glycan array binding signal (z-score) [12]: -0.015 | glycan array binding signal (z-score) [13]: -0.43 | glycan array binding signal (z-score) [14]: -0.19 | glycan array binding signal (z-score) [15]: -0.094 | glycan array binding signal (z-score) [16]: -0.292 | glycan array binding signal (z-score) [17]: 0.23 | glycan array binding signal (z-score) [18]: 0.068 | glycan array binding signal (z-score) [19]: -0.256 | glycan array binding signal (z-score) [20]: 1.31 | glycan array binding signal (z-score) [21]: -0.083 | glycan array binding signal (z-score) [22]: -0.411 | glycan array binding signal (z-score) [23]: -0.3 | glycan array binding signal (z-score) [24]: -0.219 | glycan array binding signal (z-score) [25]: -0.348 | glycan array binding signal (z-score) [26]: 1.13 | glycan array binding signal (z-score) [27]: 0.027 | glycan array binding signal (z-score) [28]: -0.34 | glycan array binding signal (z-score) [29]: -0.093 | glycan array binding signal (z-score) [30]: -0.347 | glycan array binding signal (z-score) [31]: -0.144
